Laboratory results published in PubChem BioAssay (NCATS).
Records with an inconclusive call do not appear. Activity calls are given as the source filed them. Unless noted, the call rests on the fitted dose curve; in most records, active means well fitted curve in the direction sought with a large enough effect; inconclusive means small, poorly fitted or top-dose-only effect, or another doubt; inactive means no such curve, though single readings can be large; an effect the other way counts as inactive or inconclusive.

What was measured:
[1] = qHTS for differential inhibitors of proliferation of Plasmodium falciparum line 3D7 (AID 1876); further: potency means the concentration at half of the fitted maximal effect
[2] = qHTS for differential inhibitors of proliferation of Plasmodium falciparum line D10 (AID 1877);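 further: parasites grown with compound for 72 h before DNA staining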; further: potency means the concentration at half of the fitted maximal effect
[3] = qHTS for differential inhibitors of proliferation of Plasmodium falciparum line HB3 (AID 1886); settings: Potency: Plasmodium falciparum HB3 proliferation inhibition;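 further: parasites grown with compound for 72 h before SYBR Green readout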; further: potency means the concentration at half of the fitted maximal effect
[4] = qHTS Assay for Modulators of Human Peripheral Myelin Protein 22 (PMP22) Expression/Activity (AID 1967; active means well fitted curve in the direction sought with a large enough effect in the signal ratio; the % refers to the signal ratio)
Procedure, shortened: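 Engineered MSC80 cells, Pmp22-promoter green and EF-alpha red luciferase reporters; 24h compound treatment at 37 °C. Concentration-response fits on green, red and ratio signals, each overlap-corrected, with %Activity normalized to untreated wells.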

[5] = molecular target: RecQ-like DNA helicase BLM (Homo sapiens) (UniProt P54132); test: qHTS Validation Assay for Inhibitors of Bloom's syndrome helicase (BLM) (AID 2364)
Procedure, shortened: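 50 nM BLM preincubated 15 min at room temperature with compound in pH 8.0 Tris buffer containing 2.5 ug/ml poly(dI-dC); started with 200 nM TAMRA/BHQ-2 forked duplex and 2 mM ATP (final). Unwinding read as TAMRA fluorescence increase, two reads 2 h apart.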

[6] = Cytometric Cell-Based qHTS for Inhibitors of the mTORC1 Signaling Pathway in MEF (Tsc2-/-, p53-/-) Cells (AID 2660); further: potency means the concentration at half of the fitted maximal effect
Procedure, shortened: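 Readout: Alexa-488 phospho-rpS6 (Ser235/236) intensity divided by PI intensity, thresholded against 7.5 nM rapamycin wells and reported as % positive cells. PI cell count served as the viability measure. Compound exposure was 24 hrs at 37 degree Celsius.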

[7] = qHTS for differential inhibitors of proliferation of Plasmodium falciparum line W2 (AID 1883); settings: Potency: Plasmodium falciparum W2 proliferation inhibition;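 further: parasites grown with compound for 72 h before lysis and staining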; further: potency means the concentration at half of the fitted maximal effect
[8] = molecular target: Ferritin light chain (Equus caballus) (UniProt P02791); test: qHTS Validation Assay for Identification of Novel General Anesthetics (AID 2323); further: series mostly up to about 77 µM
Procedure, shortened: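 Normalized fluorescence response, scaled between free 1-AMA and 1-AMA/apoferritin complex, fitted to a four-parameter Hill equation for concentration-effect values. Binding mix: 10 uM horse-spleen apoferritin, 50% saturated 1-AMA in PBS; read 380/535 nm after 10 min.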

[9] = molecular target: ATP-dependent DNA helicase Q1 (Homo sapiens) (UniProt P46063); test: qHTS Validation Assay for Inhibitors of RecQ-Like Dna Helicase 1 (RECQ1) (AID 2353)
Procedure, shortened: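 50 nM RECQ1T1 preincubated 15 min with compound in Tris pH 8.0 buffer with MgCl2, DTT, Tween-20 and 2.5 ug/ml poly(dI-dC); started with 200 nM TAMRA/BHQ-2 forked duplex and 2 mM ATP. Unwinding read as fluorescence (525/598 nm), two reads 2 h apart.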

Measured: Potency

RecQ-like DNA helicase BLM (Homo sapiens), sequence (P54132 whole entry, looked up): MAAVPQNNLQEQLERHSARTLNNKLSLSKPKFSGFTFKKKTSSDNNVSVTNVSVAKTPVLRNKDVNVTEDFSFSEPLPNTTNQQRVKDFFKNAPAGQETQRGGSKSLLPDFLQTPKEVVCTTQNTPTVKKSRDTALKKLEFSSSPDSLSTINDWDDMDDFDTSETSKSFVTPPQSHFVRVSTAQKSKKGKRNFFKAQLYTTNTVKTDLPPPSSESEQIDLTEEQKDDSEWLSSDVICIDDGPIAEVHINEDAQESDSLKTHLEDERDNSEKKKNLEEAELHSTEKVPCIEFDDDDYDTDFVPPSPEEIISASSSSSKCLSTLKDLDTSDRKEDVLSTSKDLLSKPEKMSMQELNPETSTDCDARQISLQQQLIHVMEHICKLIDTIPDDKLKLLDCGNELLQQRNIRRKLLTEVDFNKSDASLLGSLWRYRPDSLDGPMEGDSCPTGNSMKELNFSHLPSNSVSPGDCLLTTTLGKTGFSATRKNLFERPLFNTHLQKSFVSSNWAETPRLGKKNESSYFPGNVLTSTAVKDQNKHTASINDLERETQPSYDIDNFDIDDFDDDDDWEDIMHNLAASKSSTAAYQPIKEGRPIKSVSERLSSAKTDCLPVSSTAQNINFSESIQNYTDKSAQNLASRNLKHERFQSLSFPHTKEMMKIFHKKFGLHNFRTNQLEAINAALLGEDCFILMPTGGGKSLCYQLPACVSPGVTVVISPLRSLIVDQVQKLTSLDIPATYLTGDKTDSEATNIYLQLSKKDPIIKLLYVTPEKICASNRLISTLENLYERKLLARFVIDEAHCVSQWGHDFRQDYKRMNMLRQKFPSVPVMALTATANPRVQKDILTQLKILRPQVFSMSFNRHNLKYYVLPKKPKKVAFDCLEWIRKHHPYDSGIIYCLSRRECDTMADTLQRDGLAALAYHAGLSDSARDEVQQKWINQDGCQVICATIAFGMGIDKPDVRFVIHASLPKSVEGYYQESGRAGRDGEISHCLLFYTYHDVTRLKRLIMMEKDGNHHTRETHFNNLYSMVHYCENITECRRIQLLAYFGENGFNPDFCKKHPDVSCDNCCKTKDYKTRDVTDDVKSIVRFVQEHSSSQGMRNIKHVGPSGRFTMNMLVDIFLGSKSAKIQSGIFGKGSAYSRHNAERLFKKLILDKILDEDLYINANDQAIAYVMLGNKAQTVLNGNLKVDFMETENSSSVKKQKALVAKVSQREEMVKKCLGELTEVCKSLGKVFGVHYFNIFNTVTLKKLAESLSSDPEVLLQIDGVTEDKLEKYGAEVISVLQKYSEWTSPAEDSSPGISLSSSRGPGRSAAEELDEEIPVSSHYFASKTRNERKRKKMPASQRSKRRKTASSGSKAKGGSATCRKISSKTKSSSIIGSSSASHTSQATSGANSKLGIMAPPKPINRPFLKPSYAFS
Ferritin light chain (Equus caballus), sequence (P02791 2-175 limits assumed): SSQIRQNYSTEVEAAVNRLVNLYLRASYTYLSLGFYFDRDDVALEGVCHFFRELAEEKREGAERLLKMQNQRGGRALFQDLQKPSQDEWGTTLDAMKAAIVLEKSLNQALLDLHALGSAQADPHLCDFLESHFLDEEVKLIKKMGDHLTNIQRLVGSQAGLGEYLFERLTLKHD
ATP-dependent DNA helicase Q1 (Homo sapiens), sequence (P46063 whole entry, looked up): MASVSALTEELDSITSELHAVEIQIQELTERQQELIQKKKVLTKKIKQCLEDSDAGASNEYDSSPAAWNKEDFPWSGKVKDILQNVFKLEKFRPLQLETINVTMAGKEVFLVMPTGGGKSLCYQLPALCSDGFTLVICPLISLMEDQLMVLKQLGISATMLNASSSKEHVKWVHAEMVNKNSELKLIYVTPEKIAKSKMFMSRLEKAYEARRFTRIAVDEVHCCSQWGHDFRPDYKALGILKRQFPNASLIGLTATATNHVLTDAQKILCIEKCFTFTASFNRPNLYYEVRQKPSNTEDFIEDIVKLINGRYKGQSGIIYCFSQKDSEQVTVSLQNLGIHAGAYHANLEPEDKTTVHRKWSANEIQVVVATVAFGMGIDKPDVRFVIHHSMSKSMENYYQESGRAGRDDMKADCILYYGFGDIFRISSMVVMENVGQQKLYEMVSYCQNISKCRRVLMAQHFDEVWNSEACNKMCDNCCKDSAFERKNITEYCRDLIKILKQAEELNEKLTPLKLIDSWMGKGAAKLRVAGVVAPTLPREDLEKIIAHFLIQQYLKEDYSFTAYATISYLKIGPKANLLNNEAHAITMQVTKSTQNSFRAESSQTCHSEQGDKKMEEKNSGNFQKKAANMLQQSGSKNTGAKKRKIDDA

CCN(CC)CCNC(=O)c1cc(Cl)c(N)cc1OC
inactive: [1] | [2] | [3] | [4] | [5] | [6]

OCc1cc(C(O)CNCCCCCCOCCCCc2ccccc2)ccc1O (configuration not stated)
inactive: [6]
active: [1] 8.91 µM | [2] 12.6 µM | [7] 7.08 µM | [3] 10 µM

C[C@](N)(Cc1ccc(O)cc1)C(=O)O
inactive: [1] | [2] | [7] | [3] | [8] | [6]

CC(CN1c2ccccc2Sc2ccccc21)N(C)C (configuration not stated)
active: [1] 14.1 µM | [2] 14.1 µM | [7] 2.24 µM | [3] 11.2 µM
inactive: [8] | [6]

CN(C)CC[C@@H](c1ccc(Cl)cc1)c1ccccn1
inactive: [1] | [2] | [3] | [8] | [6]
active: [7] 1 µM

OCCN1CCN(CCCN2c3ccccc3Sc3ccc(Cl)cc32)CC1
inactive: [8] | [9] | [5]
active: [1] 2.82 µM | [2] 8.91 µM | [7] 2.51 µM | [3] 5.01 µM

NC1CCN(c2cccc(Cl)n2)CC1
inactive: [1] | [2] | [3] | [8] | [9] | [6]
active: [7] 5.62 µM

CCN(CC)CCCC(C)Nc1c2ccc(Cl)cc2nc2ccc(OC)cc12 (configuration not stated)
active: [1] 0.1 µM | [2] 0.0891 µM | [7] 0.0891 µM | [3] 0.0891 µM | [6] 16.5 µM
inactive: [5]

C[C@H]1O[C@@H](n2cc(F)c(=O)[nH]c2=O)[C@H](O)[C@@H]1O
inactive: [1] | [2] | [7] | [3] | [8] | [5]

Cc1cc(N)c2ccccc2[n+]1CCCCCCCCCC[n+]1c(C)cc(N)c2ccccc21
active: [1] 0.0501 µM | [2] 0.112 µM | [3] 0.126 µM
inactive: [8] | [5] | [6]

NC(N)=NCCC[C@H](N)C(=O)O
inactive: [1] | [2] | [7] | [3] | [8] | [5] | [6]

C#CCN(C)Cc1ccccc1
inactive: [1] | [2] | [3] | [8] | [6]

CNCCCC1c2ccccc2C=Cc2ccccc21
inactive: [8] | [5] | [6]
active: [1] 10 µM | [2] 14.1 µM | [7] 4.47 µM | [3] 11.2 µM

CC(C)(C(=O)O)c1ccc(C(O)CCCN2CCC(C(O)(c3ccccc3)c3ccccc3)CC2)cc1 (configuration not stated)
inactive: [1] | [2] | [3] | [4] | [6]

CC(=O)OCC(=O)[C@@]1(O)CC[C@H]2[C@@H]3CCC4=CC(=O)CC[C@]4(C)[C@H]3C(=O)C[C@@]21C
inactive: [1] | [2] | [3] | [8] | [6]

CN(C)CCCN1c2ccccc2Sc2ccc(Cl)cc21
inactive: [8] | [5] | [6]
active: [1] 4.47 µM | [2] 12.6 µM | [7] 3.55 µM | [3] 8.91 µM

CN1CCN(C2Cc3ccccc3Sc3ccc(Cl)cc32)CC1 (configuration not stated)
inactive: [5]
active: [1] 10 µM | [7] 5.01 µM | [3] 10 µM

CC1=C(CC(=O)O)c2cc(F)ccc2/C1=C\c1ccc(S(C)=O)cc1 (configuration not stated)
inactive: [1] | [2] | [3] | [6]

COc1ccc(Cl)cc1C(=O)NCCc1ccc(S(=O)(=O)NC(=O)NC2CCCCC2)cc1
inactive: [1] | [2] | [3] | [8] | [6]

CC(CN(C)C)CN1c2ccccc2CCc2ccccc21 (configuration not stated)
inactive: [8] | [5] | [6]
active: [1] 8.91 µM | [2] 11.2 µM | [7] 6.31 µM | [3] 11.2 µM
